The source made the active and inactive calls. No rule for the calls is given here.
These compounds were tested against Pantothenate synthetase (Mycobacterium tuberculosis (strain ATCC 25618 / H37Rv)) (UniProt P9WIL5) (assay: Coupled enzyme confirmation of inhibitors against recombinant Mtb PanC (AID 375;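 also: 0% = full reaction with vehicle and 100% = no enzyme background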)). Details: coupled enzyme assay; at 10 µM, active compounds read high.
Pantothenate synthetase (Mycobacterium tuberculosis (strain ATCC 25618 / H37Rv)), sequence (P9WIL5 whole entry, looked up): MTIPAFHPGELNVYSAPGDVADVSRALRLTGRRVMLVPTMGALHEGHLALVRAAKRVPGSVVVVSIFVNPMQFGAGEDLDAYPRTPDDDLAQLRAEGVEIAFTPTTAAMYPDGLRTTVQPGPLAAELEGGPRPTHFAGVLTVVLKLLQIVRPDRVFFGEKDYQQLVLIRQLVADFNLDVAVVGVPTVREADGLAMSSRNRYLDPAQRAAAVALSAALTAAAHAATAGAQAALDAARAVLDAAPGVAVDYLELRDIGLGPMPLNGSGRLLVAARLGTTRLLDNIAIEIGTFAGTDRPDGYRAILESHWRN

For Cc1ccc(-c2nc3cc(NC(=O)C(C)C)ccc3o2)cc1C, which inhibition is on record?
The inhibition was 0% (inactive).

With O=C(NCCc1ccccc1)C1CCCN(S(=O)(=O)c2cccs2)C1 (stereo not given) as the compound, how does the inhibition read?
Its inhibition is 9% (inactive).

Which inhibition does the source give for CCN(CC)C(=O)CN(c1cc(Cl)ccc1OC)S(C)(=O)=O here?
Its inhibition is 0% (inactive).

For CCCCc1c(O)nc(SCC(=O)c2ccccc2)[nH]c1=O, which inhibition is on record?
The inhibition was 0% (inactive).

With CC(C)n1nnnc1SCC(=O)Nc1ccccc1N1CCOCC1 as the compound, how does the inhibition read?
Its inhibition is 1% (inactive).

COC(=O)c1cccc(NC(=O)C2COc3ccccc3O2)c1C (stereo not given) was tested. Which inhibition did it give?
The inhibition was 0% (inactive).

How did the inhibition turn out when c1ccc2c(CC3=NCCN3)cccc2c1 was run?
The inhibition was 0% (inactive).

How did the inhibition turn out when COc1ccccc1N(CC(=O)Nc1cccnc1)S(C)(=O)=O was run?
The inhibition was 5% (inactive).

How did the inhibition turn out when COc1ccc(-c2cc3ccc(OCc4nn[nH]n4)cc3oc2=O)cc1 was run?
The inhibition was 7% (inactive).

With COc1ccc(/C=N/n2c(=O)[nH]c3c([nH]c4ccc(C)cc43)c2=O)cc1CN1CCOCC1 as the compound, how does the inhibition read?
Its inhibition is 2% (inactive).

How did the inhibition turn out when COc1ccc(CCN2CCC(Nc3nc4ccccc4n3Cc3ccc(F)cc3)CC2)cc1 was run?
The inhibition was 2% (inactive).

Which inhibition does the source give for OCCNCC(O)Cn1ccc2ccccc21 (stereo not given) here?
Its inhibition is 2% (inactive).

With Cn1c(=O)c2c(nc(NCc3ccc4c(c3)OCO4)n2Cc2ccccc2F)n(C)c1=O as the compound, how does the inhibition read?
The inhibition was 3% (inactive).

Which inhibition does the source give for CN(C)S(=O)(=O)c1ccc(C(=O)N2CCCC2c2nc3ccccc3s2)cc1 (stereo not given) here?
Its inhibition is 0% (inactive).

For CCN1CCCC1CNC(=O)c1cc2c(=O)n(C)c3ccccc3c2n1C (stereo not given), which inhibition is on record?
The inhibition was 0% (inactive).

Which inhibition does the source give for Cn1c(SCc2ccc3c(c2)OCO3)nnc1-c1ccccc1 here?
Its inhibition is 0% (inactive).

O=C(CN1C(=O)CSC1=O)Nc1ccc(N2CCOCC2)cc1 was tested. Which inhibition did it give?
The inhibition was 7% (inactive).

With Cc1cc2c(cc(C(=O)NCc3cccnc3)n2Cc2ccc(Cl)cc2)o1 as the compound, how does the inhibition read?
The inhibition was 4% (inactive).

How did the inhibition turn out when CCc1ccccc1NC(=O)CSc1nc2n[nH]c(C)c2c(=N)n1-c1ccc(OC)cc1 was run?
Its inhibition is 0% (inactive).

CCOC(=O)c1c(NC(=O)Cn2c(C)nc3ccccc32)sc2c1CCC2 was tested. Which inhibition did it give?
The inhibition was 0% (inactive).

Cc1cnc(SCCc2ccncc2)nc1C was tested. Which inhibition did it give?
The inhibition was 2% (inactive).

Which inhibition does the source give for COC(=O)COc1cccc(NC(=O)COc2ccccc2)c1 here?
Its inhibition is 2% (inactive).

CC(=O)C1=C(C)NC(SCSc2ccccc2)=C(C#N)C1c1cccnc1 (stereo not given) was tested. Which inhibition did it give?
Its inhibition is 4% (inactive).

For CC(Sc1nc(-c2ccccc2)cc(C(F)(F)F)n1)C(=O)N1CCCC1 (stereo not given), which inhibition is on record?
The inhibition was 1% (inactive).

For O=C(CN1CCN(Cc2ccccc2F)C1=O)NCc1cccnc1, which inhibition is on record?
Its inhibition is 0% (inactive).

Which inhibition does the source give for O=C(Nc1ccc2c(c1)OCCO2)C1CCCN(S(=O)(=O)c2cnc[nH]2)C1 (stereo not given) here?
Its inhibition is 0% (inactive).

For Cc1ccc(C)c(C(=O)CC2(O)C(=O)Nc3ccccc32)c1 (stereo not given), which inhibition is on record?
The inhibition was 5% (inactive).

With COc1ccccc1N1C(=O)c2ccccc2NC1c1ccncc1 (stereo not given) as the compound, how does the inhibition read?
The inhibition was 3% (inactive).

Which inhibition does the source give for O=C(NO)c1ccccc1O here?
The inhibition was 0% (inactive).

Which inhibition does the source give for Cc1cccc(N2C(=O)CC(N3CCN(Cc4ccc(Cl)cc4)CC3)C2=O)c1 (stereo not given) here?
Its inhibition is 0% (inactive).

CCN1CCN(Cc2c(C)[nH]c3ccc(OC)cc3c2=O)CC1 was tested. Which inhibition did it give?
Its inhibition is 1% (inactive).

With Cc1nn(S(=O)(=O)N2CCCCC2)c(C)c1Br as the compound, how does the inhibition read?
Its inhibition is 0% (inactive).

Which inhibition does the source give for O=C(Nc1ccc2c(c1)OCO2)C1CCCN1C(=O)Nc1ccccc1F (stereo not given) here?
Its inhibition is 3% (inactive).

COCCNC(=O)CN(C)S(=O)(=O)c1ccc2c(c1)OCCO2 was tested. Which inhibition did it give?
Its inhibition is 7% (inactive).

COc1ccc(-c2coc3c(CN4CCCCC4)c(O)c(CN4CCCCC4)c(O)c3c2=O)cc1 was tested. Which inhibition did it give?
The inhibition was 0% (inactive).

CC(=O)Oc1ccc(-c2ccc(C(=O)O)cc2)cc1 was tested. Which inhibition did it give?
The inhibition was 4% (inactive).

Which inhibition does the source give for CCN(CC)S(=O)(=O)c1cccc(-c2nnc(SCC(N)=O)n2CCc2ccccc2)c1 here?
Its inhibition is 0% (inactive).

With CCOc1cc(-c2nc(-c3ccc(C)nc3OCC)no2)cc(OCC)c1OCC as the compound, how does the inhibition read?
Its inhibition is 0% (inactive).

How did the inhibition turn out when CN(C)CC(=O)N1c2ccccc2CCc2ccc(NC(=O)c3ccc(N)cc3)cc21 was run?
Its inhibition is 0% (inactive).

For O=C(O)c1c[nH]c2ccc(S(=O)(=O)N3CCN(c4ccc(F)cc4)CC3)cc2c1=O, which inhibition is on record?
Its inhibition is 0% (inactive).
